Results: the supplement of paper PMC11732987, “Enantioselective OTUD7B fragment discovery through chemoproteomics screening and high-throughput optimisation” (Communications Chemistry, 2025)

How the values were obtained:
Experiment in all cases: log2 ratio of Biotin-Ahx-Ub-VS probe labelling (fragment/DMSO); higher = less target engagement (more negative = stronger competition), active = hit call of the paper (q ≤ 0.05, log2 ratio ≤ -1)
Conditions in all cases: compound concentration: 200 uM; treatment time: 3 h
ALG13 = target: T1, ALG13 (UniProt Q9NP73)
T1 sequence (whole entry): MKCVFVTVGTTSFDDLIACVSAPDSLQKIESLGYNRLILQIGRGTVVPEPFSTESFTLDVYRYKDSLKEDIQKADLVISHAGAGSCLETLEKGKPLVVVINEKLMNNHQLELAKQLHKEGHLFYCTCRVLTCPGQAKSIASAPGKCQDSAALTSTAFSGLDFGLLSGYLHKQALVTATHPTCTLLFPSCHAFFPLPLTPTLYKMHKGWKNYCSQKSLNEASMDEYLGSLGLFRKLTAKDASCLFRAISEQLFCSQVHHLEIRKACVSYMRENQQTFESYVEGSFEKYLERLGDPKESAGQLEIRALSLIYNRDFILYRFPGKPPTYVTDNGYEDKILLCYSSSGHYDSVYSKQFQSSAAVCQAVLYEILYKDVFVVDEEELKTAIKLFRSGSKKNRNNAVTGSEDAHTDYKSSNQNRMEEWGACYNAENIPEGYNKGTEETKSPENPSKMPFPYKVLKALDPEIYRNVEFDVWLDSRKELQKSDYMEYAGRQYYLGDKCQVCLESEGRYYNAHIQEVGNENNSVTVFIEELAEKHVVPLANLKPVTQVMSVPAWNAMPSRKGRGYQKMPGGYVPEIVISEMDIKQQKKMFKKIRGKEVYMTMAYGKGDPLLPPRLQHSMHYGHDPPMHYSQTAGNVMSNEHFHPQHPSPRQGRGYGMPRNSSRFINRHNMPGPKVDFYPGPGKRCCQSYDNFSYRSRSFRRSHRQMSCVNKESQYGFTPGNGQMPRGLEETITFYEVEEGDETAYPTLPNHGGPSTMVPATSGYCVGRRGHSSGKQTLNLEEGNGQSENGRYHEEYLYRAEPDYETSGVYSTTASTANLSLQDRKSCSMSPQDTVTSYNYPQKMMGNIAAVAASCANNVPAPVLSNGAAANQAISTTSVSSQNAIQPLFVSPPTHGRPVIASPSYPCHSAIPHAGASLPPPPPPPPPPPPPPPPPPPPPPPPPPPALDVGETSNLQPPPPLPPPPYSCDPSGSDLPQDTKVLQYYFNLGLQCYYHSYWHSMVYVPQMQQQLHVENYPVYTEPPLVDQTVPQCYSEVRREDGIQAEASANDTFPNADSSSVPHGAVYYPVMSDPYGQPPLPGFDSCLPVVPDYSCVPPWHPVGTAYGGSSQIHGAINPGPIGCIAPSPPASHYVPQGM
Method in brief: (§1)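 Labelling with Biotin-Ahx-Ub-VS (0.5 µM final, 1 h) followed a 3 h triplicate treatment of HEK293T lysate (495 µg per sample, Tris/CHAPS/IGEPAL buffer with protease inhibitors) with fragment at 200 µM or vehicle. Labelled DUBs were NeutrAvidin-enriched, digested with LysC and trypsin, and run by diaPASEF LC-MS/MS. The values, average log2 fragment/vehicle ratios by unpaired t-test, come from global-median-normalised Spectronaut label-free quantities. Proteins with ≥2 unique peptides were used.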

ATXN3 = ATXN3 (UniProt P54252)
Sequence of ATXN3 (P54252 whole entry): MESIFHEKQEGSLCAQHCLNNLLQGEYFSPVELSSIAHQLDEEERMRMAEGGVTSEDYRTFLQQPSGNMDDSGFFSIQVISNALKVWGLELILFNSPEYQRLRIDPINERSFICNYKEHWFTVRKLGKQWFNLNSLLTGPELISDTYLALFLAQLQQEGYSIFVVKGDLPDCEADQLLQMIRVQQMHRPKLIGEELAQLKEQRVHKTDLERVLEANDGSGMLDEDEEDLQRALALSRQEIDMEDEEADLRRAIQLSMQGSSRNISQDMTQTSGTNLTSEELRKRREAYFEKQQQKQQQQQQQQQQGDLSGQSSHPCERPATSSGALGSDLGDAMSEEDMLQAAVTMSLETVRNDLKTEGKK
Method in brief: as §1

BAP1 = target: T2, BAP1 (UniProt Q92560)
T2 sequence (whole entry): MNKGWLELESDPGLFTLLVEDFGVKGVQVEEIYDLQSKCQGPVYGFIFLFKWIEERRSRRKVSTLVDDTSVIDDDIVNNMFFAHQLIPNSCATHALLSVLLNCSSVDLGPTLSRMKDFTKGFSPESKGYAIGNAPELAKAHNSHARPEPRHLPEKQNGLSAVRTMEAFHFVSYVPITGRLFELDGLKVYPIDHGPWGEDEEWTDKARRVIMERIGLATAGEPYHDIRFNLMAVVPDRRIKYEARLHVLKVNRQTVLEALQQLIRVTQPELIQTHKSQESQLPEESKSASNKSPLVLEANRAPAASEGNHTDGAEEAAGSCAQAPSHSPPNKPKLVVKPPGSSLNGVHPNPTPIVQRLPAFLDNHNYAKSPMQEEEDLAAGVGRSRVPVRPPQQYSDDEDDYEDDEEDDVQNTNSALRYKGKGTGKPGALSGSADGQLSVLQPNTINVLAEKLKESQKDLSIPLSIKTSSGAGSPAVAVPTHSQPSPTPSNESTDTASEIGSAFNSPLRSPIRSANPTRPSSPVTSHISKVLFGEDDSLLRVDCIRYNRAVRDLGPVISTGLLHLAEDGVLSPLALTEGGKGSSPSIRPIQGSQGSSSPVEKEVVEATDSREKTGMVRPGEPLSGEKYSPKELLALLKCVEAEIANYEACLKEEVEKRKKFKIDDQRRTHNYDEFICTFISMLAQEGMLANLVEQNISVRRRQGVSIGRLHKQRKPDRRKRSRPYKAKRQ
Method in brief: as §1

EIF3F = EIF3F (UniProt O00303)
Sequence of EIF3F (O00303 whole entry): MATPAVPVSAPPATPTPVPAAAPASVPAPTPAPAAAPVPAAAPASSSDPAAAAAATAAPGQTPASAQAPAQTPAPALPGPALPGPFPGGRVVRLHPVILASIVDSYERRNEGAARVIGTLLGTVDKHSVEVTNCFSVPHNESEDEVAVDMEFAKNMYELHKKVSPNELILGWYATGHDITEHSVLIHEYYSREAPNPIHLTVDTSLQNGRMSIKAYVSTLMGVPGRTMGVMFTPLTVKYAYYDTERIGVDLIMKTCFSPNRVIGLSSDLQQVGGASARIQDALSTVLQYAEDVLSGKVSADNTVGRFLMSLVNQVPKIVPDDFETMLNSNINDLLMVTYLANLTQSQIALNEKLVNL
Method in brief: as §1

EIF3H = EIF3H (UniProt O15372)
Sequence of EIF3H (O15372 whole entry): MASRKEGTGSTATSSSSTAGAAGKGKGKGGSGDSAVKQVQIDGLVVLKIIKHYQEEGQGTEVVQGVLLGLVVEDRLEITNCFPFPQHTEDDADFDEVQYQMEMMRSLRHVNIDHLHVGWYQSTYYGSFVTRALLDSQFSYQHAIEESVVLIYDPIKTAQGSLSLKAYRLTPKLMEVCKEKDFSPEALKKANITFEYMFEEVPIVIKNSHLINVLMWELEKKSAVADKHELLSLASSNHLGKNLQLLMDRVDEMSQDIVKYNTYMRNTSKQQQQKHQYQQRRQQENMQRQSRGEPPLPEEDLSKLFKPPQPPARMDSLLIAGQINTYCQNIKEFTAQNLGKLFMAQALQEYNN
Method in brief: as §1

FAM105A = target: T3, FAM105A (UniProt Q9NUU6)
T3 sequence (whole entry): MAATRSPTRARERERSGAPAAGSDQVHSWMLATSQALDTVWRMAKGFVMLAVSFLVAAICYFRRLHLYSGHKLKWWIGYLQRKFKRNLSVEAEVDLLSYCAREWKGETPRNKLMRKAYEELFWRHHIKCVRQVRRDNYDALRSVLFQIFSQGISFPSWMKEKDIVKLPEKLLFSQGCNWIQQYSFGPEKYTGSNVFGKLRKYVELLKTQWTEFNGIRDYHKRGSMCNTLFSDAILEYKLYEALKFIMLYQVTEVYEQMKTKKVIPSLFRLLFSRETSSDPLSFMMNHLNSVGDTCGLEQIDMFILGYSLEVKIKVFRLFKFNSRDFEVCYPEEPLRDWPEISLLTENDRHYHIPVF
Method in brief: as §1

OTUB1 = OTUB1 (UniProt Q96FW1)
Sequence of OTUB1 (Q96FW1 whole entry): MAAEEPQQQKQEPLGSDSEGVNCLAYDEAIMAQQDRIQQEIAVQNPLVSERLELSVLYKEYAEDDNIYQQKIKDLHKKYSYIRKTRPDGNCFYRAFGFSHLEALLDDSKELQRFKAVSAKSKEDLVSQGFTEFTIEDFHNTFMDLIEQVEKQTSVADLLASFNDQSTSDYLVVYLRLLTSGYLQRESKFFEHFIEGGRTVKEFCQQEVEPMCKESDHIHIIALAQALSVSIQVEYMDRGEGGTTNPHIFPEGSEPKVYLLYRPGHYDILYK
Method in brief: as §1

OTUD4 = target: T4, OTUD4 (UniProt Q01804)
T4 sequence (whole entry): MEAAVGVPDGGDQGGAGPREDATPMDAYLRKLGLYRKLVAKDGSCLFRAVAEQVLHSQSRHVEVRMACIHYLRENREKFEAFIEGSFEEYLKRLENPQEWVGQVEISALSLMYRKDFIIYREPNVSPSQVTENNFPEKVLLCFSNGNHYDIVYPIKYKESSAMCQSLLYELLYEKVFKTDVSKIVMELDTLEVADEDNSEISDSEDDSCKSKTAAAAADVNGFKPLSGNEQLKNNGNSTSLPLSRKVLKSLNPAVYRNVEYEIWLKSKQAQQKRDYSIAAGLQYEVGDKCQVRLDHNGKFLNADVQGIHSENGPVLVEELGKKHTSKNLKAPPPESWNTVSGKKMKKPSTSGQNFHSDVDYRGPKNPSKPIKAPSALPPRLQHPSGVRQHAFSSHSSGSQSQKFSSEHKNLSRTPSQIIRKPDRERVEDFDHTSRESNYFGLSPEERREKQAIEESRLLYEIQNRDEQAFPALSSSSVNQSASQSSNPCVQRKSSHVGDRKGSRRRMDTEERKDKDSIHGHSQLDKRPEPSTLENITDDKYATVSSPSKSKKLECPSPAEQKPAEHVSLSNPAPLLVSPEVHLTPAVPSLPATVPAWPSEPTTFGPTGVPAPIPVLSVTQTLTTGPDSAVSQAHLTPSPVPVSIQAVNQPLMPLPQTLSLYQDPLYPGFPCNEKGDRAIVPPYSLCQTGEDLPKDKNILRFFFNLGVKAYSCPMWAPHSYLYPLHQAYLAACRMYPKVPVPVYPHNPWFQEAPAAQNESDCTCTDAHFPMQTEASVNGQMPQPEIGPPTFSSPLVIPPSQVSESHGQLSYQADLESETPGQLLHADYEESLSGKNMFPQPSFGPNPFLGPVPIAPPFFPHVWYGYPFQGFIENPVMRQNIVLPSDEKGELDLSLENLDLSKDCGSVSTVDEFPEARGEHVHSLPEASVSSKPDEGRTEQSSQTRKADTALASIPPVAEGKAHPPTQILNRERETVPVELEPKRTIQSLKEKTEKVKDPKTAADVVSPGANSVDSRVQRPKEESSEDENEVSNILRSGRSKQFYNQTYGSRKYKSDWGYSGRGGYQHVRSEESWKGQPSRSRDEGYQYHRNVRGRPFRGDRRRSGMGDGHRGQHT
Method in brief: as §1

OTUD5 = target: T5, OTUD5 (UniProt Q96G74)
T5 sequence (whole entry): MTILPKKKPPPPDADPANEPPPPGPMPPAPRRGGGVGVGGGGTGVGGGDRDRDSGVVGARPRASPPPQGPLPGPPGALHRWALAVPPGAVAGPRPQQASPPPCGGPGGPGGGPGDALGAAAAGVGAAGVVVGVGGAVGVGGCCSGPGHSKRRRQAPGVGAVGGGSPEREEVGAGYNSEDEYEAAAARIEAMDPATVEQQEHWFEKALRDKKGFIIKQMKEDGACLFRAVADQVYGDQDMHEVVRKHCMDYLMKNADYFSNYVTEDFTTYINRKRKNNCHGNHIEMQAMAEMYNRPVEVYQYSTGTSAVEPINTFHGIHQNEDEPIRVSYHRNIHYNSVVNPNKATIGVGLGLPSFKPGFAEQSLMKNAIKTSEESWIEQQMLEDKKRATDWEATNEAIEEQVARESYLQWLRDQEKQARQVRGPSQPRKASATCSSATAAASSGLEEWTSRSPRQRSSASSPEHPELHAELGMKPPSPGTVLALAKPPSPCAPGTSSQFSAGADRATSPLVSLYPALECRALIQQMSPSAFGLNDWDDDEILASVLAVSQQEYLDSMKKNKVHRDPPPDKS
Method in brief: as §1

Measured: log2 ratio of Biotin-Ahx-Ub-VS probe labelling

O=C(CCl)NCc1ccc(N2CCOCC2)nc1
active: BAP1 -2.61
inactive: ALG13 0.174 | ATXN3 -0.193 | EIF3F -0.156 | EIF3H 0.183 | FAM105A 0.479 | OTUB1 0.0139 | OTUD4 -0.539 | OTUD5 -0.385
